Test systems include RIPK5; ROCK1; ROCK2; ROS1.
Holding throughout (conditions): concentration: 1 μM, replicates: in singlicate; n = 1
Test [1] relates to RPS6KA4(Kin.Dom.1-N-terminal).
For test [2], the system named is RPS6KA4(Kin.Dom.2-C-terminal).
Test [3] relates to RPS6KA5(Kin.Dom.1-N-terminal).
Test [4] relates to RPS6KA5(Kin.Dom.2-C-terminal).
The test system of test [5] is T1, RSK1(Kin.Dom.1-N-terminal).
T1 construct: gene RPS6KA1

The subject of test [6] is T2, RSK1(Kin.Dom.2-C-terminal).
T2 construct: gene RPS6KA1
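Also: KINOMEscan kinase panel screen.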

As to `Cc1cccc(Cn2ccn3c(=O)cc(N4CCOCC4)nc23)c1` [GSK2297542], the “%Inh” value with RIPK5 is 1%; in the test on ROCK1, 17%; in the test with ROCK2 it was 27%; in the test with ROS1, 30%; in test [1], 13%; in [2], 0%. In addition, the “%Inh” value in test [3] was 16%; in test [4], 0%; in [5], 27%; in test [6], 25%.
`Cn1ccc2ncnc(Oc3ccc(NC(=O)Nc4ccncc4)c(Cl)c3)c21`: the “%Inh” value (in the test on RIPK5; with ROCK1; in the test with ROCK2; with ROS1; in test [1]; in test [2]) was 0% each time. In addition, the “%Inh” value in test [3] turned out to be 13%; in test [4], 0%; in [5], 0%; in test [6] it was 0%.
Turning to `O=C(NOCC1CC1)c1ccc(F)c(F)c1Nc1ccc(I)cc1Cl`, the “%Inh” value (with RIPK5; in the test with ROCK1; in the test on ROCK2; with ROS1; in test [1]; in [2]) was 0% throughout. For the same molecule, the “%Inh” value in test [3] is reported as 0%; in test [4] it was 0%; in test [5], 0%; in [6] it was 6%.
Take `NS(=O)(=O)c1cccc(-c2ccc3nccc(-c4cccc(S(N)(=O)=O)c4)c3c2)c1` [GW867253]: the “%Inh” value is recorded as 11% in the test with RIPK5; 37% with ROCK1; 37% in the test with ROCK2; 0% with ROS1; 0% in test [1]; 0% in test [2]. The “%Inh” value in [3] was determined as 4%; in [4] it was 7%; in test [5] it was 0%; in [6], 23%.
As for `O=c1cc(N2CCOCC2)nc2n(Cc3cccc(Cl)c3Cl)c(C3CC3)nn12` [GSK2358994], the “%Inh” value in the test on RIPK5 worked out at 7%; with ROCK1, 0%; with ROCK2, 0%; in the test with ROS1 it was 0%; in test [1], 0%; in [2] it was 16%. The “%Inh” value in test [3] was 0%; in [4], 0%; in [5] it was 0%; in [6], 17%.
In the case of `Fc1ccc(-c2ncn(CCCN3CCOCC3)c2-c2ccccn2)cc1` [SB-211742], the “%Inh” value in the test with RIPK5 is reported as 0%; with ROCK1, 0%; with ROCK2, 0%; in the test with ROS1 it was 0%; in test [1], 26%; in test [2], 0%. Moreover, the “%Inh” value in [3] was found to be 0%; in test [4], 5%; in test [5], 0%; in [6], 16%.
Turning to `CCc1ccnc(/C=C/c2n[nH]c3cc(Sc4ccccc4C(=O)NC)ccc23)c1`, the “%Inh” value came out at 0% in the test with RIPK5; 0% in the test on ROCK1; 0% with ROCK2; 19% in the test with ROS1; 0% in [1]; 0% in [2]. Further, the “%Inh” value in test [3] is recorded as 0%; in test [4] it was 0%; in test [5] it was 0%; in [6], 3%.
Consider `COc1ccc(S(=O)(=O)NC2CCN(c3cc(C)nc(Nc4cccc(C#N)c4)n3)CC2)cc1.O=C(O)C(F)(F)F` [GSK1653539], for which the “%Inh” value in the test with RIPK5 is 0%; in the test with ROCK1, 0%; with ROCK2, 0%; in the test on ROS1 it was 16%; in [1] it was 0%; in test [2], 0%. The “%Inh” value is reported as 2% in test [3], 23% in [4], 8% in test [5] and 0% in [6].
With `O=C(c1ccc(-c2cc(-c3c[nH]nc3-c3ccccn3)ccn2)cc1)N1CCOCC1` [GW812171], the “%Inh” value with RIPK5 was 22%; with ROCK1, 0%; with ROCK2, 24%; with ROS1, 0%; in test [1], 6%; in [2], 0%. Moreover, the “%Inh” value in [3] is 0%; in test [4], 0%; in test [5] it was 14%; in test [6] it was 0%.
With `CN(C1=C(c2ccccc2)C(=O)NC1=O)c1ccccc1` [SB-334860], the “%Inh” value with RIPK5 amounted to 15%; in the test with ROCK1, 0%; in the test on ROCK2, 0%; with ROS1, 4%; in test [1] it was 10%; in test [2] it was 0%. Also, the “%Inh” value is 7% in test [3], 12% in test [4], 4% in test [5] and 13% in test [6].
Take `Cc1c2ccc(N(C)c3ccnc(Nc4cccc(S(N)(=O)=O)c4)n3)cc2nn1Cc1ccccc1.Cl.Cl` [GW787226]: the “%Inh” value in the test on RIPK5 is reported as 28%; in the test on ROCK1, 48%; in the test on ROCK2, 0%; with ROS1, 62%; in [1], 18%; in test [2] it was 0%. In addition, the “%Inh” value in test [3] is recorded as 0%; in test [4], 0%; in test [5], 0%; in test [6], 19%.
Take `COc1ccc(Nc2ncc(C#N)c(Nc3ccccc3C(N)=O)n2)cc1N1CCN(C)CC1.Cl` [GSK1558669]: the “%Inh” value in the test with RIPK5 is 98.7%; in the test with ROCK1, 87%; in the test on ROCK2, 91.2%; in the test on ROS1, 97%; in test [1] it was 100%; in [2], 97%. In addition, the “%Inh” value in test [3] was found to be 98%; in test [4], 44%; in [5], 99.7%; in test [6], 47%.
Take `O=C(Nc1cccc(-c2nn3ncccc3c2-c2ccnc(Nc3cccc(C(F)(F)F)c3)n2)c1)c1c(F)cccc1F` [GSK299495]: the “%Inh” value in the test on RIPK5 stood at 0%; in the test on ROCK1 it was 12%; with ROCK2 it was 16%; with ROS1, 0%; in test [1] it was 2%; in [2] it was 0%. The “%Inh” value in test [3] was determined as 23%; in test [4], 5%; in [5], 97.4%; in test [6], 0%.
For `Cc1cn2c(=O)cc(N3CCOCC3)nc2n1Cc1cccc(Cl)c1Cl` [GSK2334006], the “%Inh” value came out at 0% in the test on RIPK5; 33% in the test with ROCK1; 30% with ROCK2; 15% with ROS1; 27% in test [1]; 0% in test [2]. Further, the “%Inh” value in test [3] is on record as 24%; in test [4], 6%; in test [5] it was 0%; in test [6], 5%.
Turning to `COc1ccc(CNC(=O)NC2CCN(c3ccnc(Nc4ccc(OC)cc4)n3)C2)cc1` (stereo not drawn) [GSK1379727], the “%Inh” value in the test on RIPK5 is recorded as 55%; with ROCK1 it was 40%; in the test on ROCK2, 40%; in the test on ROS1 it was 0%; in test [1], 0%; in [2] it was 0%. The “%Inh” value in test [3] was determined as 7%; in test [4], 0%; in test [5], 0%; in test [6], 0%.

(Values after article PMC5540273 (PLoS ONE, 2017).)
